About 8,800 targets were measured; listed, in parts, are those with a hit and a random draw of the rest. About 0.5% of all pairs of compound and target were hits. Values without a mark were called inactive.
Tests used:
Assay in all cases: log2 fold change, soluble protein after heating vs DMSO (PISA); higher = thermal stabilisation; K562 lysate, 10 uM; active = over 0.2 and 3.5 SD of the protein, either way, in both replicates (recomputed)
[1] = compound: C1=CC=C(C=C1)[C@H](COC2=CC3=C(C=C2)NC(=O)N3)NC(=O)C4=CC=CN(C4=O)CC5=CC(=C(C=C5)F)F
Outline: (§1)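 K562 pellets were dounce-homogenised in PBS pH 7.4 with 1 mM MgCl2, and the crude extract at 1 mg/mL protein was treated with 10 μM compound for 30 min. Aliquots were heated for 3 min across 48°C-58°C, pooled, and brought to 0.5% NP-40 at 4°C; soluble protein was the supernatant after 21,000xg for 90 min. Soluble protein was quantified by TMTpro 16plex LC-MS/MS with channel sums equalised, and reported as log2 fold change in thermal stability against DMSO controls, with values from duplicates.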

[2] = compound: CC1=C(SC2=C1C(=N[C@H](C3=NN=C(N32)C)CC(=O)N)C4=CC=C(C=C4)Cl)C
Outline: as §1

[3] = compound: CC1=C2C(=CC=C1)N=C(N(C2=O)C3=CC=CC=C3C)CN4C=NC5=C(N=CN=C54)N
Outline: as §1

[4] = compound: Cc1sc2c(c1C)C(c1ccc(Cl)cc1)=N[C@@H](CC(=O)OC(C)(C)C)c1nnc(C)n1-2
Outline: as §1

[5] = compound: c1ccc([C@@H]2C[C@H]2NC2CCNCC2)cc1
Outline: as §1

IFITM3 (UniProt Q01628)
log2 fold change [1]: -0.011 | log2 fold change [2]: -0.078 | log2 fold change [3]: -0.118 | log2 fold change [4]: -0.088 | log2 fold change [5]: 0.026

HAUS7 isoform 2 (UniProt Q99871)
Sequence of UniProt Q99871 (Q99871 whole entry, looked up): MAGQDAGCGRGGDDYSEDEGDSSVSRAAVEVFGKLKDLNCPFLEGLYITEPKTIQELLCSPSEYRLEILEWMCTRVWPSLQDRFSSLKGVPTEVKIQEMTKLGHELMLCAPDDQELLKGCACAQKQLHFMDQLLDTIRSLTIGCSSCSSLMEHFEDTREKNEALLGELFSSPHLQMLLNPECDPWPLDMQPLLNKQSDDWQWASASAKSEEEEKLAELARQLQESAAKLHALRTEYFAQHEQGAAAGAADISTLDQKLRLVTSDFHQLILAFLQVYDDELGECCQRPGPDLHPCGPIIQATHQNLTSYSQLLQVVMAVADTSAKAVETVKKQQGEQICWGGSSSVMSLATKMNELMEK
log2 fold change [1]: 0.163 | log2 fold change [2]: 0.036 | log2 fold change [3]: 0.019 | log2 fold change [4]: 0.069 | log2 fold change [5]: 0.032

HAUS6 (UniProt Q7Z4H7)
Sequence of UniProt Q7Z4H7 (Q7Z4H7 whole entry, looked up): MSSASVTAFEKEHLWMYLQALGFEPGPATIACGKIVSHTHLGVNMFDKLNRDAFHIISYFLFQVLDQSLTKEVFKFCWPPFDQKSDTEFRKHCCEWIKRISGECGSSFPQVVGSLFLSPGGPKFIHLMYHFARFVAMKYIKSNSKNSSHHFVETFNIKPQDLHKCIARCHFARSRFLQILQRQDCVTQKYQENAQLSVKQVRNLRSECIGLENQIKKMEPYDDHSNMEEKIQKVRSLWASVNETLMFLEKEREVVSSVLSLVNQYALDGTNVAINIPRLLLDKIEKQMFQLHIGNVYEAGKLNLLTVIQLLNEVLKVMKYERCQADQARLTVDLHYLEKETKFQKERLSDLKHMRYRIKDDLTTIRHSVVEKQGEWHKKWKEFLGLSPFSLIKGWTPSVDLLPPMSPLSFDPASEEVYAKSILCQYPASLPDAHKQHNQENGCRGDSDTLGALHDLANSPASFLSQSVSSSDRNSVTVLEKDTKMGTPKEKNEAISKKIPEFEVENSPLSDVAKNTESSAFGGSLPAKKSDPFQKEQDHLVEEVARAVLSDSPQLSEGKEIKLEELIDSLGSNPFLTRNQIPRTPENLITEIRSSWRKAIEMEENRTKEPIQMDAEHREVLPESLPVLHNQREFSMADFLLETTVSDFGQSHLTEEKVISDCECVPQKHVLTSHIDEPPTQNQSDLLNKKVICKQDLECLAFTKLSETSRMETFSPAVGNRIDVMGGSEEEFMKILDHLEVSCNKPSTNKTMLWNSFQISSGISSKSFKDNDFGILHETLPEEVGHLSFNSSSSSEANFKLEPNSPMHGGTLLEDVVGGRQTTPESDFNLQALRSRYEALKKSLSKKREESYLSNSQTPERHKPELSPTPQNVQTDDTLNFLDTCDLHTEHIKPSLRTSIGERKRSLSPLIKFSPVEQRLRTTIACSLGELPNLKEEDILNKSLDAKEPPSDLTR
log2 fold change [1]: 0 | log2 fold change [2]: -0.012 | log2 fold change [3]: 0.021 | log2 fold change [4]: 0.005 | log2 fold change [5]: 0.041

GOLPH3 (UniProt Q9H4A6)
log2 fold change [1]: -0.067 | log2 fold change [2]: 0.018 | log2 fold change [3]: 0.022 | log2 fold change [4]: -0.089 | log2 fold change [5]: 0.008

HDGFL2 isoform 2 (UniProt Q7Z4V5)
log2 fold change [1]: 0.051 | log2 fold change [2]: -0.014 | log2 fold change [3]: 0.01 | log2 fold change [4]: -0.076 | log2 fold change [5]: -0.212

INTS10 (UniProt Q9NVR2)
Sequence of UniProt Q9NVR2 (Q9NVR2 whole entry, looked up): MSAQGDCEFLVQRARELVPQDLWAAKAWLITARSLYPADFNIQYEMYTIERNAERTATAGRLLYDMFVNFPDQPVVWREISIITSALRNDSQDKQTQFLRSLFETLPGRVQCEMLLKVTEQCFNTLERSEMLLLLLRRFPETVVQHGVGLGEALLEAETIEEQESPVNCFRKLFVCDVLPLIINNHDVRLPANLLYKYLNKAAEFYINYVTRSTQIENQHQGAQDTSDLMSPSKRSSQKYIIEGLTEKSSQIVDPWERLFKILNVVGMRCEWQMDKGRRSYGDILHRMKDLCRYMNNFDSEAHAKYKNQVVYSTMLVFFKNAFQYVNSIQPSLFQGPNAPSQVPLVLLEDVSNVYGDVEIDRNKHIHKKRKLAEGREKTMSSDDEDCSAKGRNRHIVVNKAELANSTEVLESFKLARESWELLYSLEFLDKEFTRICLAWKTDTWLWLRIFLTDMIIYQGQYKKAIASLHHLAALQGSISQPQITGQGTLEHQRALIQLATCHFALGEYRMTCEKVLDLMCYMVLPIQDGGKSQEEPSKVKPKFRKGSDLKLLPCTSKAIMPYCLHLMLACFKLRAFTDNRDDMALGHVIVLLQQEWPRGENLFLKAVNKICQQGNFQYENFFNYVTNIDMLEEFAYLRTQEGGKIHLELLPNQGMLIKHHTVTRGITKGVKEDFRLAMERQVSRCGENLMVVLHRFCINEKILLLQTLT
log2 fold change [1]: -0.015 | log2 fold change [2]: -0.057 | log2 fold change [3]: 0.023 | log2 fold change [4]: -0.077 | log2 fold change [5]: -0.003

HNRNPUL1 (UniProt Q9BUJ2)
log2 fold change [1]: 0.043 | log2 fold change [2]: -0.022 | log2 fold change [3]: -0.028 | log2 fold change [4]: -0.003 | log2 fold change [5]: -0.006

GSK3A (UniProt P49840)
Sequence of UniProt P49840 (P49840 whole entry, looked up): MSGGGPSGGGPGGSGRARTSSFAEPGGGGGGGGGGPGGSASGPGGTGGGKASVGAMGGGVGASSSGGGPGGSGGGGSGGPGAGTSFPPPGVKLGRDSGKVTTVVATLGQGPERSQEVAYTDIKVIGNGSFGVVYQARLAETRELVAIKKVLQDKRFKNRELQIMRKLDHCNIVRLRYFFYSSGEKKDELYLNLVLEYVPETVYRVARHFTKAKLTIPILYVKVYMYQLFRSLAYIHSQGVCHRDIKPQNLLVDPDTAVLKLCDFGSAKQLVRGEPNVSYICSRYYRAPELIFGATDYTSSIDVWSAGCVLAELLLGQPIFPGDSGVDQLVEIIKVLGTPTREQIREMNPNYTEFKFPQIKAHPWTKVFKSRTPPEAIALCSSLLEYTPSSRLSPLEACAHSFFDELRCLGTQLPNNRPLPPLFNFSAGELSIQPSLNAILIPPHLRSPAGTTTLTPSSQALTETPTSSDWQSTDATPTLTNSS
log2 fold change [1]: -0.041 | log2 fold change [2]: 0.03 | log2 fold change [3]: -0.059 | log2 fold change [4]: 0.036 | log2 fold change [5]: -0.044

HADHB (UniProt P55084)
Sequence of UniProt P55084 (P55084 whole entry, looked up): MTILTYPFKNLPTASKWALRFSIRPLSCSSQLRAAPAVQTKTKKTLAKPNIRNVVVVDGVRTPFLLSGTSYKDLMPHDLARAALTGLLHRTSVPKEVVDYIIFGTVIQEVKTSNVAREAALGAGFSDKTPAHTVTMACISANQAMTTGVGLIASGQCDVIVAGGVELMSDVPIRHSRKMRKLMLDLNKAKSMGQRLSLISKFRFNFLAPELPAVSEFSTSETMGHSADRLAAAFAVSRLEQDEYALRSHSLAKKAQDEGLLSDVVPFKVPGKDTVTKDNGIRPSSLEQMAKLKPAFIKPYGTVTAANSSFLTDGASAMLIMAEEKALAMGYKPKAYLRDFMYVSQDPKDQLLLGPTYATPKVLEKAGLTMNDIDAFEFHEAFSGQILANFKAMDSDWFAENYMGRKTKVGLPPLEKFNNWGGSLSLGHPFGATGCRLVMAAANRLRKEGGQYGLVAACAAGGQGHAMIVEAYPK
log2 fold change [1]: 0.053 | log2 fold change [2]: 0.021 | log2 fold change [3]: 0.105 | log2 fold change [4]: 0.167 | log2 fold change [5]: -0.048

HEATR3 (UniProt Q7Z4Q2)
log2 fold change [1]: -0.101 | log2 fold change [2]: 0.022 | log2 fold change [3]: 0.008 | log2 fold change [4]: -0.024 | log2 fold change [5]: 0.028

H2AFY (UniProt O75367)
log2 fold change [1]: -0.035 | log2 fold change [2]: 0.045 | log2 fold change [3]: 0.026 | log2 fold change [4]: 0.296 (active) | log2 fold change [5]: -0.045

HAUS5 (UniProt O94927)
log2 fold change [1]: 0.043 | log2 fold change [2]: 0.02 | log2 fold change [3]: 0.003 | log2 fold change [4]: -0.055 | log2 fold change [5]: 0.089

IGFBP4 (UniProt P22692)
Sequence of UniProt P22692 (P22692 whole entry, looked up): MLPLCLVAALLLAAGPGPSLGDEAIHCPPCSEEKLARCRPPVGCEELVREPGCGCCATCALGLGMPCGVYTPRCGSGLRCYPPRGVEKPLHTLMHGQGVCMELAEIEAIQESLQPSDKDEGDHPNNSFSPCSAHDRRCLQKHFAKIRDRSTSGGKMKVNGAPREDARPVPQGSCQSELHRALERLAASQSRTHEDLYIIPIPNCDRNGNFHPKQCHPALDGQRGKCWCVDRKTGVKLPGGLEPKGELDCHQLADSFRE
log2 fold change [1]: 0.135 | log2 fold change [2]: -0.099 | log2 fold change [4]: -0.032 | log2 fold change [5]: -0.171

GORASP1 (UniProt Q9BQQ3)
Sequence of UniProt Q9BQQ3 (Q9BQQ3 whole entry, looked up): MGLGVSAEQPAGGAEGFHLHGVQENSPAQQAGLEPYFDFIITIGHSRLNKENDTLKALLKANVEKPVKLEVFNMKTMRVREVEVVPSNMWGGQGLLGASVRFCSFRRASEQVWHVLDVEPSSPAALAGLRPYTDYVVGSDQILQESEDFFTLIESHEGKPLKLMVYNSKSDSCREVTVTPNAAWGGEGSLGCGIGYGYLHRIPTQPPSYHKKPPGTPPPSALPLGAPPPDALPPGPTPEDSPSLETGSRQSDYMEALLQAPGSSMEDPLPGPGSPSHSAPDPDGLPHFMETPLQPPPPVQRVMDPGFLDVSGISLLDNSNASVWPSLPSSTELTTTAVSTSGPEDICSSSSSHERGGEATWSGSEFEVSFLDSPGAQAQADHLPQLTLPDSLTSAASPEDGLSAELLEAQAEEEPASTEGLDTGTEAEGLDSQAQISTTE
log2 fold change [3]: -0.049 | log2 fold change [4]: -0.031 | log2 fold change [5]: 0.042

HNRNPUL1 (UniProt M0R247)
log2 fold change [1]: 0.059 | log2 fold change [2]: -0.014 | log2 fold change [5]: -0.044

H3-3A (UniProt P84243)
log2 fold change [1]: 0.059 | log2 fold change [2]: 0.016 | log2 fold change [3]: 0.024 | log2 fold change [5]: -0.004

IRS2 (UniProt Q9Y4H2)
log2 fold change [1]: -0.091 | log2 fold change [2]: 0.246 | log2 fold change [4]: -0.129 | log2 fold change [5]: -0.354

HOMER3 (UniProt Q9NSC5)
log2 fold change [1]: 0.072 | log2 fold change [2]: -0.276 | log2 fold change [5]: 0

HSPA8 (UniProt E9PN89)
log2 fold change [1]: 0.003 | log2 fold change [2]: 0.044 | log2 fold change [4]: -0.219 | log2 fold change [5]: -0.393

GTPBP6 (UniProt O43824)
log2 fold change [3]: 0.385 | log2 fold change [4]: -0.439 | log2 fold change [5]: 0.118

IPP (UniProt Q9Y573)
log2 fold change [3]: -0.009 | log2 fold change [4]: -0.099 | log2 fold change [5]: 0.02

GPN2 (UniProt Q9H9Y4)
Sequence of UniProt Q9H9Y4 (Q9H9Y4 whole entry, looked up): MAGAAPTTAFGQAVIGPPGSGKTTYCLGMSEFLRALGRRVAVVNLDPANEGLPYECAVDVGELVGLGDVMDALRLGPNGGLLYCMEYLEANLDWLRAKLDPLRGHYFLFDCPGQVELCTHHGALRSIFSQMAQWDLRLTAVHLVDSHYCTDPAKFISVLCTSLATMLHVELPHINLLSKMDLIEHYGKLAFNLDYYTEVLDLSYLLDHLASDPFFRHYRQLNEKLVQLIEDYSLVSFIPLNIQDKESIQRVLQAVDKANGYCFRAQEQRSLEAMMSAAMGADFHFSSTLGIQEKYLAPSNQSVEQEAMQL
log2 fold change [3]: 0.07 | log2 fold change [4]: 0.057 | log2 fold change [5]: -0.034

HYDIN (UniProt Q4G0P3)
log2 fold change [3]: -0.069 | log2 fold change [4]: -0.078

ITPR2 (UniProt Q14571)
log2 fold change [4]: -0.171

HMGA1 (UniProt P17096)
Sequence of UniProt P17096 (P17096 whole entry, looked up): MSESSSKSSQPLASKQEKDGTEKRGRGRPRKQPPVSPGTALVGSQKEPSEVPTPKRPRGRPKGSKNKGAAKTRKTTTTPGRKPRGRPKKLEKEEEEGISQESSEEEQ
log2 fold change [1]: 0.009 | log2 fold change [2]: 0.024 | log2 fold change [3]: 0.011 | log2 fold change [4]: -0.031 | log2 fold change [5]: -0.135

ISL2 (UniProt Q96A47)
Sequence of UniProt Q96A47 (Q96A47 whole entry, looked up): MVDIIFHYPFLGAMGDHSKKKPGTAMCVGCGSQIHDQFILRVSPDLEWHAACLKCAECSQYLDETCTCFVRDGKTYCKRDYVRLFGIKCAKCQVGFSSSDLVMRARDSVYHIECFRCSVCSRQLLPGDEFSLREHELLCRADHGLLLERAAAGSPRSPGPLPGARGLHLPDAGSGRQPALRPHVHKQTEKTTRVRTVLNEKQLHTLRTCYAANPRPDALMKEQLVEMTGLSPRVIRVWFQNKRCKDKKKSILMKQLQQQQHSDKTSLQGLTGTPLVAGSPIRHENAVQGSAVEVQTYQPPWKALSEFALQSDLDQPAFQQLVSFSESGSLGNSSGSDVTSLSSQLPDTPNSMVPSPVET
log2 fold change [1]: 0.038 | log2 fold change [2]: 0.058 | log2 fold change [4]: -0.063 | log2 fold change [5]: 0.207

INTS14 (UniProt Q96SY0)
Sequence of UniProt Q96SY0 (Q96SY0 whole entry, looked up): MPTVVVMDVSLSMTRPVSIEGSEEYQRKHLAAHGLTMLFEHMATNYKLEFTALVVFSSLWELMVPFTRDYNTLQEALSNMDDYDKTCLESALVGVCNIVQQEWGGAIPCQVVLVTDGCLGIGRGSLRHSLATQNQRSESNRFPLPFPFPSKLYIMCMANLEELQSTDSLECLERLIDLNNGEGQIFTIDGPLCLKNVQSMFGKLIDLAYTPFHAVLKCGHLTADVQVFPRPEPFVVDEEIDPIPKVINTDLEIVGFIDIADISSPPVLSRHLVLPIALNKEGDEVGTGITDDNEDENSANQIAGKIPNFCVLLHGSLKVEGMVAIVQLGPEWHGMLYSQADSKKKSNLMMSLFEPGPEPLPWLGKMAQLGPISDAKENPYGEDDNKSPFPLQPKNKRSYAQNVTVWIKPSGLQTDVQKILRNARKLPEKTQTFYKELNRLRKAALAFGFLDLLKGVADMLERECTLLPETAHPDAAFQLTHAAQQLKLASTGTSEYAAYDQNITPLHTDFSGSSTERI
log2 fold change [1]: 0.067 | log2 fold change [2]: 0.034 | log2 fold change [3]: -0.038 | log2 fold change [4]: 0.007 | log2 fold change [5]: 0.009

GIPC3 (UniProt Q8TF64)
log2 fold change [1]: -0.002 | log2 fold change [2]: 0.042 | log2 fold change [4]: 0.013 | log2 fold change [5]: -0.075

Reference: the supplement of paper PMC10849652
